In the supplement of paper PMC7156485:

Key:
Details in all cases: concentration: 10 µM; 24 h
HCC1569 [1] = experiment: cell number relative to DMSO (% of DMSO); higher = more cells (less growth inhibition / toxicity)
Method in brief: (§1)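 After 24 h at 37 °C with compounds at 10 µM, in triplicate, HCC1569 and TDF cells were fixed with 3.7% formaldehyde. Immunostaining used a rabbit anti-H1.0 antibody and an AlexaFluor 647 secondary, with DAPI, and six fields per well were imaged at ×10. H1.0 nuclear intensity or cell number is presented as percent of the plate control, from the median of replicates, with HCC1569 values smoothed for positional effects.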

TDF [2] = experiment: as above
Method in brief: as §1

TDF [3] = experiment: H1.0 immunofluorescence intensity relative to DMSO (% of DMSO); higher = stronger H1.0 induction, active = 120 or more
Method in brief: as §1

HCC1569 [4] = experiment: H1.0 immunofluorescence intensity relative to DMSO (% of DMSO); higher = stronger H1.0 induction, active = 140 or more
Method in brief: as §1
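Throughout, for H1.0 immunofluorescence intensity relative to DMSO: TDF is a line of transformed human dermal fibroblasts of mesenchymal origin.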
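Throughout, for cell number relative to DMSO: TDF denotes transformed human dermal fibroblasts of mesenchymal origin.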

Row | Structure (SMILES) | cell number (HCC1569 [1]) | cell number (TDF [2]) | H1.0 immunofluorescence intensity (TDF [3]) | H1.0 immunofluorescence intensity (HCC1569 [4])
1 | OC1CCN2Cc3ccccc3N=C12 (configuration not stated) [Vasicine] | 102 | 105 | 98.7 (inactive) | 89.7 (inactive)
2 | CCC(C)C(CC)C(N)=O (configuration not stated) [2-ethyl-3-methylpentanamide] | 103 | 107 | 92.3 (inactive) | 96.6 (inactive)
3 | CC(=O)NCCc1c[nH]c2ccc(O)cc12 [N-Acetyl-5-hydroxytryptamine] | 101 | 101 | 93.3 (inactive) | 87.2 (inactive)
4 | CC1(C)CCCC(C)(C2CCC3(C)C2C(O)CC2C4(C)CCC(O)C(C)(C)C4C(O)CC23C)O1 (configuration not stated) [Panaxatriol] | 100 | 93.4 | 94.8 (inactive) | 99.6 (inactive)
5 | O=C1C(=Cc2ccc(O)c(O)c2)Oc2c1ccc(OC1OC(CO)C(O)C(O)C1O)c2O (configuration not stated) [Maritimein] | 99.5 | 94.8 | 102 (inactive) | 99.6 (inactive)
6 | CCCCCC=CCC=CC=CC=CC(SCC(NC(C)=O)C(=O)O)C(O)CCCC(=O)O (configuration not stated) [N-Acetyl-leukotriene E4] | 103 | 102 | 92 (inactive) | 100 (inactive)
7 | CC[C@H](C)C(=O)O[C@H]1C[C@H](O)C=C2C=C[C@H](C)[C@H](CC[C@@H](O)C[C@@H](O)CC(=O)[O-])[C@H]21.[Na+] | 101 | 93.2 | 95.9 (inactive) | 98.1 (inactive)
8 | O=c1ccn(C2OC(COP(=O)([O-])OP(=O)([O-])O)C(O)C2O)c(=O)[nH]1.[Na+].[Na+] (configuration not stated) [Uridine 5'-diphosphate sodium] | 105 | 106 | 95.6 (inactive) | 98.7 (inactive)
